The values below come from PubChem BioAssay (NCATS).

Where “and” joins values, the source holds several entries; their conditions need not be identical. Equal values may be shown once. Records with an inconclusive call do not appear. Calls of active or inactive are those of the source. Calls come from the whole dose curve; as a rule, active = well fitted inhibition curve with a large enough effect; inconclusive = small, poorly fitted or top-dose-only effect; inactive = flat fitted curve, though single readings scatter.

Holding throughout (experiment): qHTS profiling for inhibitors of Plasmodium falciparum proliferation (AID 504749); note: nearly all actives have a fitted effect of over 60% in size
Conditions in all cases: P. falciparum in erythrocytes, SYBR Green DNA, 72 h; series mostly up to 28.7 µM
(qHTS replaces the single test concentration by a dilution series.)

The test system of test [1] is P94_40. Summed up:
(§1)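 Readout was DNA-dye fluorescence from lysed cultures, ex 485/em 535 nm. Parasitized red cells had grown 72 h with compound; data scaled between 0.29 uM artemisinin and DMSO wells and corrected using vehicle-only plates.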

Test [2] deals with PAD. Summed up: as §1
Test [3] concerns PC15. Summed up: as §1
Test [4] concerns PC26. Summed up: as §1
For test [5], the system named is PC49. Summed up: as §1
Test [6] has as its system SC27B. Summed up: as §1
For test [7], the system named is TAB109. Summed up: as §1
In test [8] the test system is TAB113. Summed up:
as §1

The test system of test [9] is W2. Summed up:
as §1

The test system of test [10] is TAB165. Summed up:
as §1
Potency is the fitted concentration of half-maximal effect.

For the molecule `O=C(NC(=O)c1c(F)cccc1F)Nc1ccc(Cl)c(Oc2ncc(C(F)(F)F)cc2Cl)c1`, the Potency result in [1], in [2], in test [3], in [4], in test [5] and in test [6] was “inactive” each time. In addition, the Potency result in test [7], in test [8] and in [9] was “inactive” each time.

For `O=[N+]([O-])c1ccc(F)c([N+](=O)[O-])c1`, the Potency entry in test [1], in [2], in test [3], in test [4], in test [5] and in test [6] was “inactive” throughout. Further, the Potency result in test [7], in [8], in test [10] and in test [9] was “inactive” throughout.

Regarding `CN1C2CCC1CC(OC(c1ccccc1)c1ccc(Cl)cc1)C2` (centres undefined), the Potency in test [1] was 10 µM (active); in test [2], 12.6 µM (active); in [3], 3.98 µM (active); in test [4], 7.57 µM (active); in test [5] it was 5.01 µM (active); in test [6], 11.2 µM (active). Besides, the Potency in test [7] is 7.08 µM (active); in test [8], 7.94 µM (active); in test [10], 5.01 µM (active); in [9] it was 2.39 µM (active).

Consider `C#CC(C)(O)CC` (centres undefined), for which the Potency entry in [1], in [2], in test [3], in [4], in test [5] and in [6] was “inactive” in each case. For the same molecule, the Potency entry in test [7], in [8], in [10] and in test [9] was “inactive” each time.

For the molecule `Clc1ccc(C2(Cn3cncn3)OCCO2)c(Cl)c1`, the Potency entry in [1], in [2], in test [3], in test [4], in test [5] and in test [6] was “inactive” throughout. For the same molecule, the Potency entry in test [7], in test [8], in test [10] and in test [9] was “inactive” in each case.

As for `CCCCNCC(O)c1ccc(O)cc1` (centres undefined), the Potency result in test [1], in [2], in test [3], in [4], in test [5] and in [6] was “inactive” each time. Also, the Potency entry in [7], in test [8], in [10] and in test [9] was “inactive” each time.

In the case of `O[C@H]1[C@H]2[C@H](O)CCCN2C[C@H]1O`, the Potency entry in [1], in [2], in test [3], in test [4], in test [5] and in test [6] was “inactive” each time. The Potency entry in test [7], in test [8], in test [10] and in test [9] was “inactive” each time.

As for `N#CN`, the Potency result in test [1], in [2], in [3], in [4], in [5] and in test [6] was “inactive” each time. The Potency entry in test [7], in [8], in test [10] and in [9] was “inactive” in each case.

Consider `CC12NC(Cc3ccccc31)c1ccccc12` (centres undefined), for which the Potency entry in test [2], in test [3], in test [4] and in [5] was “inactive” in each case. For the same molecule, the Potency was 2.82 µM (active) in test [7] and 4.26 µM (active) in test [9].

On to `F/C(COc1ccc2c(c1)[nH]c1ccccc12)=C1/CN2CCC1CC2`, for which the Potency in test [2] was 8.91 µM (active); in test [5] it was 2.82 µM (active); in test [6] it was 10 µM (active); in test [7], 7.94 µM (active); in test [10], 4.47 µM (active); in [9], 1.51 µM (active).

With `COC([CH2][Hg])CNC(=O)c1ccccc1OCC(=O)O` (centres undefined), the Potency result in [1], in test [2], in test [3], in [4], in [5] and in test [6] was “inactive” throughout. The Potency entry in [8], in test [10] and in test [9] was “inactive” throughout.

For `CNC1(c2ccccc2Cl)CCCCC1=O` (centres undefined), the Potency result in [1], in test [3], in [4], in test [5], in [6] and in test [7] was “inactive” in each case. Also, the Potency entry in test [8] and in [10] was “inactive” throughout. The Potency in test [9] was 4.78 µM (active).

As for `C[C@H]1CCC[C@H](O)CCCCCc2cc(O)cc(O)c2C(=O)O1`, the Potency entry in test [2], in test [3], in test [5] and in test [7] was “inactive” each time.

As for `CN1[C@@H]2CC[C@H]1CC(OC1c3ccccc3CCc3ccccc31)C2` (some centres undefined), the Potency result in test [3], in [5] and in test [8] was “inactive” each time. In addition, the values for the Potency in [10] and in [9] were 3.98 µM (active) and 2.28 µM (active), respectively.

As to `O=C(CS(=O)C(c1ccccc1)c1ccccc1)NO` (centres undefined), the Potency result in test [1], in test [2], in test [3], in test [4], in [5] and in test [6] was “inactive” each time. The Potency result in test [8], in test [10] and in test [9] was “inactive” each time.

With `CNC(=O)Oc1ccccc1C(=O)Nc1ccccc1`, the Potency result in [3] was “inactive”. Also, in [9], the Potency is 13.5 µM (active).

Turning to `CCCCCl`, the Potency result in test [1], in test [2], in test [3], in [5], in test [6] and in test [7] was “inactive” throughout. The Potency result in test [8] and in test [10] was “inactive” throughout.

As for `CC(C)(C)c1cc(O)ccc1O`, the Potency was 7.08 µM (active) and 12.6 µM (active) in test [1]; 11.2 µM (active) in test [2]; 11.2 µM (active) in test [3]; 12 µM (active) in test [4]; 7.94 µM (active) in test [6]; 4.47 µM (active) in [7]. Besides, the Potency in test [8] is 12.6 µM (active); in [10] it was 10 µM (active); in test [9], 1.69 µM (active) and 4.26 µM (active).

In the case of `CCC1C(C)=NN=C(c2ccc(OC)c(OC)c2)c2cc(OC)c(OC)cc21` (centres undefined), the Potency entry in test [1], in [2], in [3], in test [5], in [6] and in test [7] was “inactive” throughout. Also, the Potency entry in test [8] and in [10] was “inactive” in each case.

Take `Cc1sc2ccccc2c1CC1=NCCN1`: the Potency result in [1], in test [2], in test [4], in test [5], in [6] and in [7] was “inactive” throughout. The Potency entry in test [8] and in test [10] was “inactive” throughout.

As to `CCN(CC)C(=O)/C(Cl)=C(\C)OP(=O)(OC)OC`, the Potency result in test [1], in test [2], in test [3], in [5], in test [6] and in test [7] was “inactive” throughout. For the same molecule, the Potency entry in [8] and in test [10] was “inactive” in each case.

For `OC(c1ccccc1)(c1ccccc1)C1CN2CCC1CC2` (centres undefined), the Potency result in test [1], in test [6], in test [8] and in [10] was “inactive” throughout. For the same molecule, in test [5], the Potency was 1 µM (active).

As to `CCOc1ccc2c3c1O[C@H]1[C@@H](O)C=C[C@H]4[C@@H](C2)N(C)CC[C@@]341`, the Potency result in test [1], in test [2], in [3], in test [5], in test [6] and in [8] was “inactive” each time. The Potency entry in test [10] is “inactive”.

As for `[Cl-].[Cl-].[Hg+2]`, the Potency in [2] is 7.08 µM (active); in test [9] it was 9.53 µM (active).

As for `c1ccc(C2(N3CCCC3)CCCCC2)cc1`, the Potency entry in test [1] was “inactive”. The Potency is 13.5 µM (active) in [4], 7.94 µM (active) in test [7], 12.6 µM (active) in [10] and 7.57 µM (active) in test [9].

Regarding `CCOP(=O)(OCC)O/C(=C/Cl)c1ccc(Cl)cc1Cl`, the Potency entry in test [2], in test [3], in test [5], in [7], in test [8] and in test [10] was “inactive” in each case.

`CCC(=O)O[C@@](Cc1ccccc1)(c1ccccc1)[C@@H](C)CN(C)C`: the Potency result in [1], in test [2], in test [6], in test [7], in test [8] and in [10] was “inactive” in each case.

Regarding `CCC1(c2ccccc2)C(=O)NC(=O)N(C)C1=O` (centres undefined), the Potency result in [1] and in test [5] was “inactive” in each case. In addition, the Potency in test [9] is 6.75 µM (active).

On to `C[C@@H](Cc1ccccc1)NCCC(c1ccccc1)c1ccccc1`, for which the Potency result in test [5] was “inactive”. Also, the Potency in test [9] is 2.87 µM (active).

In the case of `O=C1CCO1`, the Potency result in [1], in test [2], in test [4], in [5], in [6] and in test [7] was “inactive” in each case. The Potency result in test [8], in [10] and in test [9] was “inactive” each time.

Consider `CC1CCC(C(C)C)C(OC(=O)c2ccccc2N)C1` (centres undefined), for which the Potency entry in test [2], in test [4], in test [5], in [6], in test [7] and in test [8] was “inactive” throughout.

Regarding `CN1CCCC(=C(c2cccs2)c2cccs2)C1`, the Potency entry in test [3] was “inactive”. Also, the Potency in test [9] is 4.78 µM (active).

With `CCCC(=O)OC(C(Cl)(Cl)Cl)P(=O)(OC)OC` (centres undefined), the Potency entry in [2], in [5], in test [6], in [7], in test [8] and in test [10] was “inactive” each time.
